Source: PubChem (National Center for Advancing Translational Sciences (NCATS))
SNCA expr inh: Primary qHTS assay for inhibitors of alpha-synuclein gene (SNCA) expression; HEK-293 SNCA-luciferase knock-in, luminescence, 24 h; Potency, µM (top dose mostly 57.2 µM), without a hit: top-dose activity change, negative = inhibition, usual class: inhibitors; 0.17% of 140,000 active; AID 1671194, 2021;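 also: potency is read from the fitted curve at half-maximal effect; plate controls were DMSO cells for no effect and cell-free wells for full effect; nearly all actives have a fitted effect of over 45% in size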
HEK293 viab: GF-AFC viability counterscreen for inhibitors of alpha-synuclein gene (SNCA) expression; HEK-293-SNCA-luc viability, GF-AFC fluorescence, 24 h; Potency, µM (series often up to 57.1 µM), inactives show at the top dose activity change, negative = cytotoxicity, hits mostly cytotoxic; 0.12% of 150,000 active;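 also: potency is read from the fitted curve at half-maximal effect; 0% = DMSO-treated cells and -100% = medium-only wells without cells; nearly all actives have a fitted effect of over 30% in size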
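Cytotoxicity counterscreen: after 24 h compound treatment of genome-edited SNCA-luciferase HEK-293 cells, live-cell protease substrate GF-AFC read by fluorescence after 30 min; activity scaled between DMSO (0%) and medium-only (-100%), curves Hill-fitted.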
KDM5B inh: Primary screen for KDM5B Histone Demethylases FDH-coupled qHTS. Lysine-specific demethylase 5B (Homo sapiens), Q9UGL1. KDM5B demethylase, FDH-coupled NADH fluorescence (FDH is formaldehyde dehydrogenase). Potency, µM (titrated, usually from 57.7 µM), hits mostly inhibitors. 2.6% of 220,000 active; also: potency is read from the fitted curve at half-maximal effect; 0% is about no effect; nearly all actives have a fitted effect of over 70% in size
Target sequence (Q9UGL1 whole entry, looked up): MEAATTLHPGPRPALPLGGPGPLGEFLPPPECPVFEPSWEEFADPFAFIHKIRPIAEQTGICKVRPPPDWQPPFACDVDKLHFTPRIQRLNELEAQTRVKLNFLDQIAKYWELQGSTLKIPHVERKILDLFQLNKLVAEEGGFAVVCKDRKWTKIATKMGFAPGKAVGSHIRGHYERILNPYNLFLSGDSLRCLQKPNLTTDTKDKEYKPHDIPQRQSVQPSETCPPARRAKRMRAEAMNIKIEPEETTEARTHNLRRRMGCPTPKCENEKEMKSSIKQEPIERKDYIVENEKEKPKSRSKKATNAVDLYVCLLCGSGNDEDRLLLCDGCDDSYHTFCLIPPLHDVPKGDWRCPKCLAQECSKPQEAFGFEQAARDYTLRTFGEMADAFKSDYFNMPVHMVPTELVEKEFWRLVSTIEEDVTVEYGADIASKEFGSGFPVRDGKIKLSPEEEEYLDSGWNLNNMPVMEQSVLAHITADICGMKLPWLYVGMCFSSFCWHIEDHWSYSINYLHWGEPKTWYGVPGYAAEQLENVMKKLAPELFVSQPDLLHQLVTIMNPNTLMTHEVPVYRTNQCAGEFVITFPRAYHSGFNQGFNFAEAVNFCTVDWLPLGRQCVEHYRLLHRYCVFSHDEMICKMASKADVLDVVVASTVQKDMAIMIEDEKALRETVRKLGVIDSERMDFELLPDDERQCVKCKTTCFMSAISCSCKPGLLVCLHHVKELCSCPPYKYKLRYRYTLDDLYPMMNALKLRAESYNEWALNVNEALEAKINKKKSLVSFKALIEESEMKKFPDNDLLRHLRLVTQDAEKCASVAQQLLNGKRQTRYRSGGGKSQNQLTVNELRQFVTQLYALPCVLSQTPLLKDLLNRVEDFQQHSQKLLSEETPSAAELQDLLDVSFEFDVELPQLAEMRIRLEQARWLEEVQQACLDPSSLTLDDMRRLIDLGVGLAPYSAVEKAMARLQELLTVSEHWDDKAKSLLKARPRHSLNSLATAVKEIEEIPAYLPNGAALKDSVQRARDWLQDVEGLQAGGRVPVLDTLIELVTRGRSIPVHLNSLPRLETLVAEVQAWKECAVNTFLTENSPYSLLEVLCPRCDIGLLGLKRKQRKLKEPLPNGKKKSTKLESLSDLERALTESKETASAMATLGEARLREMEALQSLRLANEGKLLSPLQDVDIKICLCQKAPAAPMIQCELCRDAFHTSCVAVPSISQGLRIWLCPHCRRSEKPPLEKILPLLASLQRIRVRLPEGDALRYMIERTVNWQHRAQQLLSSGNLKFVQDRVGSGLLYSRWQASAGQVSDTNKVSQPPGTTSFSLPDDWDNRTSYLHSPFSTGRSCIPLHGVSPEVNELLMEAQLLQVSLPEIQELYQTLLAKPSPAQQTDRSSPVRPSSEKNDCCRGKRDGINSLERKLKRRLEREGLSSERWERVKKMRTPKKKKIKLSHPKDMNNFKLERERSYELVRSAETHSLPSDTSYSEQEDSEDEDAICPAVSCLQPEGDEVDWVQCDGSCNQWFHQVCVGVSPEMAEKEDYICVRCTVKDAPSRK
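Measured: NADH fluorescence change, 30 min, RT. System: KDM5BΔAP 200 nM final, H3K4me3 peptide, α-KG, Fe(II), ascorbate, NAD⁺ plus FDH, pH 7.5 HEPES. Compounds: titrated, 10 min pre-incubation with enzyme.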
IP6K1 inh: Primary qHTS assay for small molecule inhibitors of Inositol hexaphosphate kinase 1 (IP6K1) | Inositol hexakisphosphate kinase 1 (Homo sapiens), Q92551 | IP6K1 kinase, ADP-Glo luminescence, 2 h; active compounds read low | activity change, % (series mostly up to about 58 µM) | 0.81% of 140,000 active | AID 1645851, 2021; in the data active = activity change below about -25%; also: % is scaled to controls: 0 for no effect and ±100 for the full control effect
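ADP-Glo luminescence measures ADP made by human IP6K1 during a 2 h RT reaction with ATP/IP6 (mix at 1.3 mM/130 uM); top library doses 57.5 and 19.1 uM final.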
* hit, by the source's call; i = inactive; ? = inconclusive; nt = no result shown; ! = a repeat was not active; [ ] = dose if it differs, or a comment. Shown are actives, neighbours in structure and some others; about 2.9% of the full set was active somewhere. Unless noted, calls follow the shape of the dose curve; as a rule, active = well fitted curve in the direction sought with a large enough effect; inconclusive = small, poorly fitted or top-dose-only effect, or another doubt; inactive = no such curve, though single readings can be large; an effect the other way counts as inactive or inconclusive.

SMILES	SNCA expr inh	HEK293 viab	KDM5B inh	IP6K1 inh
CS(=O)(=O)c1ccc(CN2CCN3C(=O)N(Cc4ccccn4)C[C@H]3C2)cc1	-8.8%[87.6 µM]	1.4%[87.6 µM]	28.2µM*	-8.8
COc1cc(Cl)c(C)cc1NC(c1ccccc1)c1nnc(-c2ccccc2Cl)o1 (centres undefined)	76.6%	5.5%	i	9.6
O=C(Cn1ccn2nc3c(c2c1=O)CCCCC3)Nc1ccccc1C(F)(F)F	16.6%	-7.9%	?	-1.0
c1ccc(CCCNc2ncncc2-c2nc(-c3ccccc3)no2)cc1	-17.1%	10.8%	28.2µM*	-10.6
CNc1snc(C)c1C(=O)OC(C)C(=O)NC1CCCC1 (centres undefined)	nt	nt	i	nt
CN(C)c1ncc2c(n1)C(C)(C(=O)Nc1cccc(F)c1)CCC2 (centres undefined)	?	1.0%[87.6 µM]	31.6µM*	11.2
COc1ccccc1-c1nc(C(=O)NCCc2ccc(Cl)cc2)n2ccccc12	3.5%	2.3%	79.4µM*	-13.1
COc1ccc(NC(=O)CN2C(=O)C(C)(C)c3ccccc32)cc1Cl	-5.6%	-20.5%	i	-7.0
Cc1nn2c(c1-c1ccccc1OCc1ccccc1)N(Cc1ccccc1)CCC2	?	?	?	22.9
COc1ccc(C(=O)N[C@H]2CO[C@H]3[C@@H]2OC[C@@H]3n2nnnc2Oc2ccc3c(c2)OCO3)cc1	?	-21.0%	35.5µM*	7.1
Cc1nn(C)c(C)c1S(=O)(=O)NC1CCc2nn(CC3CC3)c(=O)n2CC1 (centres undefined)	4.9%	7.7%	i	2.9
COCC(=O)N[C@@H]1C[C@H](COC)[C@@H](O)[C@H]1O	2.2%[87.6 µM]	4.5%[87.6 µM]	i	-0.1
CCOc1ccccc1NC(=O)CSc1ccc2nnc(CCNS(=O)(=O)c3ccccc3)n2n1	?	-27.5%	i	24.6
Cn1ncc(N2CCC(CNC(=O)c3cccc4ncccc34)C2)cc1=O (centres undefined)	3.4%	-0.1%	i	1.9
C#CCNC(=O)C[C@@H]1c2nc(NC(=O)c3ccc(C(C)(C)C)cc3)sc2C[C@@H]2[C@](C)(CO)[C@H](O)CC[C@]21C	5.2%	5.4%	31.6µM*	-4.0
COCCNC(=O)C(NC(=O)c1ccccc1)C1CCN(C(=O)C2CC2)CC1 (centres undefined)	35.2%	5.0%	17.8µM*	12.9
Cc1n[nH]c(C)c1C(NC(=O)c1c(C)c2cccc(C)c2n1C)C(=O)O (centres undefined)	-2.6%	3.7%	i	-6.4
Cc1noc(C)c1CCCNC(=O)c1ccc(N2CCN(CC3CC3)CC2)nc1	0.6%	-4.0%	28.2µM*	5.9
COc1ccccc1C(=O)N1CCC(c2n[nH]c(=O)n2Cc2ccc(F)cc2)CC1	-0.8%	-2.8%	i	-1.6
C[C@]12CCC(=O)C=C1CC[C@H]1[C@@H]3CC[C@](O)(C(=O)CO)[C@@]3(C)C[C@H](O)[C@@]12F	7.0%[25.6 µM]	17.3%[23.9 µM]	nt	6.6
Cc1noc(-c2ccc3c(c2)OCO3)c1C(=O)NCc1cccc(Cl)c1	4.5%	8.2%	31.6µM*	0.6
Cc1nnc(-c2cc(-c3ccc(N4CCOCC4)cc3)ccn2)n1C1CCCCC1	8.0%[87.6 µM]	-13.1%[87.6 µM]	31.6µM*	-9.6
CCCC(=O)N1CCC(O)(c2ccccc2)[C@H](N2CCCC2)C1 (some centres undefined)	3.4%	1.3%	10µM*	22.4
O=C(CCc1ccnc(N2CCOCC2)c1)NCCN1CCc2ccccc2C1	-13.3%	-18.6%	25.1µM*	15.2
CC(C)(C)OC(=O)N1CC(Nc2ccc(O)cc2)C1	?	?	8.91µM*!	-17.8
SMILES	SNCA expr inh	HEK293 viab	KDM5B inh	IP6K1 inh
CC(C)CCNC(=O)c1ccc(-c2nnc3ccc(NC(=O)C4CCC4)cn23)cc1	5.9%	-14.4%	?	-6.5
CCc1nc(C)sc1C(=O)N1C[C@@H](CN2CCCN(C)CC2)[C@@H](CO)C1	-14.7%	-6.1%	i	14.7
C=C1C(=O)O[C@@H]2[C@H]3C(C)=CC(=O)C3=C(C)[C@@H](OC(=O)/C(C)=C\C)[C@H](O)[C@@H]12	nt	?	nt	8.5
O=C(Cc1ccc(F)cc1)N1CCCC(c2nn(-c3ccc(F)cc3)c(=O)[nH]2)C1 (centres undefined)	-22.3%	-5.3%	i	8.5
CCN1CCN(C(=O)c2ccc3c(c2)n(Cc2cccc(F)c2)c(=O)c2ccnn23)CC1	4.6%	4.2%	25.1µM*	-0.3
CCNC(=O)N1Cc2[nH]cnc2C[C@H]1c1nc(-c2ccc(F)c(Cl)c2)no1	21.3%[87.6 µM]	-5.4%[87.6 µM]	39.8µM*	-2.7
C#CCNC(=O)c1cc(-c2ccc(Cl)cc2)nc2c1cnn2C	-2.8%[87.6 µM]	-10.2%[87.6 µM]	nt	-7.9
COc1cccc(CC(=O)N2CCCC3(C2)NC(=O)N(Cc2cccc(Cl)c2)C3=O)c1 (centres undefined)	-7.3%	-9.2%	i	-8.9
Cc1ccc(C(=O)NCCc2cccnc2)cc1	nt	nt	i	nt
Cc1ccc2c(c1)C(O)(CC(=O)c1cccs1)C(=O)N2 (centres undefined)	nt	nt	i	nt
CC1=C[C@@H](CN(C)CCO)[C@H](C(C)C)C[C@H]1Cc1nnc(-c2ccccc2F)o1	-3.6%[87.6 µM]	?	i	-5.5
CNC(=O)c1ccc2c(c1)NC(C)(COc1ccccc1)CO2 (centres undefined)	-16.0%[87.6 µM]	-8.9%[87.6 µM]	31.6µM*	-7.4
COc1ccc(-c2cn(C)c(=O)n3cc(CN4CC[S+](=O)([O-])CC4)nc23)cc1OC	28.0%[87.6 µM]	11.0%[87.6 µM]	35.5µM*	-12.6
CN(C)C(=O)C1CCCN(c2nc3ncccc3o2)C1 (centres undefined)	-1.3%[87.6 µM]	10.7%[87.6 µM]	25.1µM*	0.0
Cc1[nH]c2ccccc2c1C(=O)COc1ccccc1	nt	nt	i	nt
COCc1nnc2n1CCC(NC(=O)c1ccc3cc[nH]c3c1)CC2 (centres undefined)	-3.4%	-9.4%	28.2µM*	4.9
COCCNC(=O)c1nc2c(o1)CCN(Cc1cccc(F)c1F)CC2	12.5%[87.6 µM]	3.2%[87.6 µM]	?	5.7
COc1cccc(-c2cc3c(=O)n(CCNC(=O)c4ccc5cc[nH]c5c4)ccn3n2)c1	7.8%	-2.3%	35.5µM*	-16.3
CN1Cc2cccn2CC1CNC(=O)c1cccs1 (centres undefined)	-7.1%	-5.9%	20µM*	-5.1
O=c1cc(CN2CCOCC2)occ1OCCCCCSc1ccnc2cc(C(F)(F)F)ccc12	?	29.9µM*!	nt	-23.6
Cc1ccccc1-n1cc(-c2ccnc(NC(C)Cc3ccncc3)n2)cn1 (centres undefined)	?	?	25.1µM*	-7.6
CC(C)(C)c1cc(C[C@@H]2CC[C@H](O)[C@@H](CNC(=O)c3cccc(F)c3)O2)no1	67.6%[87.6 µM]	-8.2%[87.6 µM]	i	1.3
COc1cccc2cc(-c3nc4sc(C(=O)Nc5ccc(F)cc5F)c(C)c4c(=O)[nH]3)c(=O)oc12	-0.4%	-2.2%	i	-0.1
COc1ccc(CCNC(=O)c2cc(=O)c3cc(C)cc(C)c3o2)cc1OC	120.5%	9.4%	?	12.2
Cc1ccc2c(C(=O)NCc3ccc(Cl)cc3Cl)cnn2c1	146.1%[87.6 µM]	0.1%[87.6 µM]	?	-1.9
